Shiga inhibitor: blocks Shiga toxin action in Vero cells. Vero cells, Shiga toxin protein synthesis inhibition reporter. inhibition, % at 38.7 µM. 290,000 compounds, 9.2% hits. AID 2315; in the data active = inhibition mostly above about 28%, no sharp cut-off; inactive = mostly below about 43%; also: 0% is about no effect
HCV inhibitor: blocks hepatitis C virus | Huh7.5.1 HCVcc-Cre infection, luciferase reporter, 44 h | Potency, µM (titrated, usually from 41.8 µM), for the others: at the highest dose activity change, negative = inhibition, most hits filed as inhibitors | 340,000 compounds, 3.4% hits; also: potency is read from the fitted curve at half-maximal effect; % is scaled to controls: 0 for no effect and ±100 for the full control effect
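Infectious HCVcc-Cre (~0.5 moi) was added to cells just after compound, with cells seeded 4 h earlier at 1,000 per well. Luciferase activity after 44 h culture reported infection; substrate was incubated 15 min at room temperature before reading.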
Pf growth 96h: inhibits malaria parasite growth, 96 h; P. falciparum luciferase reporter growth, 96 h; Potency, µM (top dose mostly 28.7 µM), for the others: at the top dose activity change, negative = inhibition, usual class: inhibitors; 320,000 compounds, 6.9% hits; also: potency is read from the fitted curve at half-maximal effect; % is scaled to controls: 0 for no effect and ±100 for the full control effect
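Erythrocytes infected with luciferase-expressing P. falciparum were dispensed at 2% hematocrit and 0.05% parasitemia (final), then incubated with compounds 96 hours at 37 C in 5% CO2. Luminescence after detection reagent addition reported growth.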
Pf growth 48h: inhibits P. falciparum growth in the first generation, 48 h. P. falciparum luciferase growth in erythrocytes, 48 h. Potency, µM (series often up to 28.7 µM), for the others: top-dose activity change, negative = inhibition, usual class: inhibitors. 310,000 compounds, 5.9% hits. AID 504832; also: potency is read from the fitted curve at half-maximal effect; % is scaled to controls: 0 for no effect and ±100 for the full control effect
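Cell-based growth assay: transgenic P. falciparum expressing firefly luciferase, cultured in red cells within RPMI 1640 containing 0.5% w/v Albumax, 24 mM bicarbonate and gentamycin. A drop in luciferase activity indicates inhibition.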
HCMV antiviral: human cytomegalovirus inhibition; HFF cells, HCMV-luciferase reporter, 72 h; hits give low values; activity change, negative = inhibition, % at 57.5 µM; 410,000 compounds, 4.5% hits; in the data active = activity change below about -60%; inconclusive = no clear call, values can overlap the other calls; inactive = above about -39%; also: % is scaled to controls: 0 for no effect and ±100 for the full control effect
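Inhibition of viral replication was scored as loss of reporter luminescence in HFFs infected with HCMV-luciferase (MOI 1 PFU/cell) for 72 h; compounds tested at 2 doses, normalized to buffer and Salinomycin controls.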
Cycloheximide cs: affects cycloheximide protein synthesis inhibition readout, counter-screen; max response, %; 300,000 compounds, 12% hits; cell reporter, cycloheximide protein synthesis inhibition counterscreen; AID 2314; in the data active = max response mostly above about 13%, no sharp cut-off; inactive = mostly below about 14%; also: read at 38.3 µM for the half of the compounds with a filed dose; 0% is about no effect
The depositor's hits bear a star; ? = inconclusive; . = no result shown; [ ] = another dose, or the depositor's remark. Compounds with a hit are over-represented: about 21% of the library has one in this group of screens. Unless noted, calls follow the shape of the dose curve; as a rule, active = well fitted inhibition curve with a large enough effect; inconclusive = small, poorly fitted or top-dose-only effect, or another doubt; inactive = no such curve, though single readings can be large or run the other way.

SMILES	Shiga inhibitor	HCV inhibitor	Pf growth 96h	Pf growth 48h	HCMV antiviral	Cycloheximide cs
CC1CCC(NC(=O)N(CCCl)N=O)CC1 (centres undefined)	.	?	6.75µM*	5.36µM*	43.9	.
CC(C)(C)C(=O)CSc1ncnc2c1cnn2-c1ccccc1	62.5*	-21.3%	29.4%	222.6%	3.1	43.2*
O=C(Cc1ccc(-n2c(=O)c3sccc3n(CC(=O)Nc3ccccc3F)c2=O)cc1)NCc1ccco1	20.1	19.1%	170.1%	?	-60.1*	-2.8
CCOc1ccc(NC(=O)Cc2c(C(=O)O)n(C)c3ccccc23)cc1	-0.7	9.2%	36.0%	-1.6%	40.0	-2.8
CCN(CC)c1ccc(NC(=O)c2ccc(Br)o2)c(C)c1	27.9*	?	.	7.38µM*	-17.6	16.2
S=C(Nc1cc(Cl)ccc1Oc1ccccc1)N1CCN(c2ccccn2)CC1	7.0	11.2µM*	-72.8%	-69.8%	-77.7*	-3.4
Cc1ccc(-c2cc(NC(=O)Cc3c(C)[nH]c4ccccc34)ccc2Nc2cccnc2)cc1	.	.	.	.	3.5	.
COc1ccc(S(=O)(=O)N(C)c2ccc(C(=O)Nc3cccnc3)cc2)cc1	-6.9	?	?	?	-29.3	-2.8
CCOC(=O)c1ccc(NC(=O)C2CCCN(S(=O)(=O)c3ccc(F)cc3)C2)cc1 (centres undefined)	-15.7	?	8.28µM*	.	39.4	-2.9
Cc1ccc2c(=O)cc(C(=O)Nc3ccc(S(=O)(=O)Nc4ncccn4)cc3)oc2c1C	.	.	.	.	-4.6	.
O=Cc1c[nH]c2ccc(OCc3ccccc3)cc12	.	-28.4%	-29.2%	?	?	.
Cc1ccc2c(c1)N(CC(=O)N1CCCCC1)C(=O)CO2	-2.1	5.7%	?	18.1%	-7.5	-3.2
CCOc1cccc(=O)c2c(C)n(Cc3ccccc3)c(C)c12	11.4	4.5%	27.0%	?	-0.8	-0.8
COC(=O)c1ccccc1NC(=O)c1ccc2nc(Cc3ccccc3)oc2c1	.	.	.	.	-9.5	.
CCOC(=O)c1ccc2[nH]c3c(c2c1)CCCC3	86.8*	6.8%	?	30.4%	71.7	51.0*
COc1ccc(C[C@H]2CN3C(=NC[C@@H]3C(C)C)N2CCNC(=O)CCC2CCCCC2)cc1	-12.6	-21.1%	4.65µM*	?	54.7	-0.9
Cc1ccc(SCc2c(-c3ccccc3)nn(C)c2Cl)cc1	-1.2	?	?	.	-23.4	-3.5
COc1ccccc1OCCNC(=O)c1ccc(C)c(S(=O)(=O)N2CCOCC2)c1	.	?	?	?	2.2	.
COc1ccc(OCCNC2CCCC2)cc1	-10.2	-4.3%	?	0.2%	51.9	-1.6
COC(=O)c1ccc(N2C(=O)c3ccc(OC)c(OC)c3C2=O)cc1	-4.2	2.3%	6.4%[5.75 µM]	26.6%	-21.3	-1.6
CCOC(=O)C1(CCOc2ccccc2)CCN(Cc2ccc(F)c(OC)c2)CC1	-0.3	?	14.7µM*	-65.4%	-20.6	0.7
CCC(C)NC(=O)c1csc2c1CCCCC2 (centres undefined)	-7.2	-7.8%	.	8.3%	16.4	-0.7
COc1ccc(CCNC(=O)C2c3ccccc3C(=O)N2CCC(C)C)cc1OC (centres undefined)	4.3	14.5%	8.28µM*	-11.7%	26.4	5.7
CCOc1ccc(/C=N/n2cc(-c3ccccc3)[nH]c2=S)cc1	28.5	?	?	?	33.5	18.6*
COc1ccc(-c2nc(CS(=O)(=O)CC(=O)NCCCc3ccccc3)c(C)o2)cc1	16.7	?	?	16.4%	-18.4	18.0
SMILES	Shiga inhibitor	HCV inhibitor	Pf growth 96h	Pf growth 48h	HCMV antiviral	Cycloheximide cs
Cc1ccccc1C(=O)c1cccn1CC(=O)NCc1ccccc1	30.3*	-5.5%	1.1%	28.4%	-3.3	26.2*
O=C(CNc1ccc(F)cc1Cl)Nc1cccc(S(=O)(=O)N2CCCCC2)c1	.	?	?	?	-17.0	.
CC(OC(=O)c1ccco1)C(=O)Nc1nc(-c2ccccc2)cs1 (centres undefined)	.	?	.	.	57.3	.
O=[N+]([O-])c1ccc(SCCO)nc1SCCO	-15.5	2.1%	-21.0%	?	-6.9	-2.0
COC(=O)c1cn(CCC#N)nc1-c1ccc2ccccc2c1	-10.0	?	?	15.9%	-6.7	-1.1
CC1(C)CC(=O)c2cnc(N3CCc4ccccc4C3)nc2C1	89.3*	?	-0.2%	118.1%	-31.2	24.0*
Cc1cc(C)nc(Sc2ccc([N+](=O)[O-])cc2[N+](=O)[O-])n1	-6.0	-1.4%	-14.1%	5.86µM*	?	-4.5
Nc1cccc(N2C(=O)c3cccc4c(N)ccc(c34)C2=O)c1	-8.7	-4.2%	4.5%	8.8%	-25.4	-4.3
COc1ccc2nc3n(c(=O)c2c1)-c1ncccc1C(=O)NC3C (centres undefined)	.	.	.	.	36.9	.
Cc1ccccc1CNC(=O)c1cccc(NC(=O)N2CCSc3ncccc32)c1	.	.	.	.	0.0	.
COc1cc(OC)c(OC)cc1CN1CCc2nc(N3CCN(c4ccccc4F)CC3)ncc2C1	.	.	.	.	-21.2	.
Cc1noc(/C=C/c2cccs2)c1S(=O)(=O)N1CCC(C(=O)NCc2ccccc2Cl)CC1	.	.	.	.	22.9	.
Cc1ccccc1-n1ncc(C(C)NC(=O)c2ccco2)c1C (centres undefined)	54.9*	22.5%	10.0%	43.5%	-34.4	28.5*
COc1ccc2c(c1)[N+](C)(C)C(C)(C)C=C2C	22.6	3.7%	?	?	-10.9	-4.5
C=CCNC(=O)c1ccc2c3n(nc2c1)-c1ccccc1CO3	46.2*	?	242.0%	194.5%	54.8	27.4*
CC(=O)Nc1ccc(NC(=O)c2ccco2)cc1	71.2*	6.6%	.	89.9%	19.3	30.7*
Cc1ccnc(N/C=C(/NC(=O)c2ccccc2)C(=O)NN)n1	-6.5	9.7%	-4.5%	21.1%	-82.3*	7.9
O=C(CNC(=O)c1ccc(Br)o1)Nc1cccc(S(=O)(=O)N2CCCC2)c1	.	?	?	-20.6%	-27.8	.
O=C(Nc1ccccc1F)N1CC(=O)N2[C@H](CO)[C@@H](c3ccc(Br)cc3)[C@@H]2C1	.	.	.	.	0.6	.
COCCn1cnc2c1c(=O)[nH]c(=O)n2Cc1ccccc1	-8.9	23.7%	?	-0.9%	.	-1.3
CC(=O)Nc1ccnn1C1CCN(C(=O)c2cccc(C)c2C)CC1	-10.8	2.1%	-34.0%	-8.0%	-9.1	-0.7
O=C(NNC(=S)Nc1ccccc1)c1ccc2ncccc2c1	56.3*	17.8%	340.3%	267.1%	-29.7	37.4*
NC(=O)C1CCN(C(=O)CC2(CC(=O)O)CCCC2)CC1	4.2	2.2%	-4.1%	20.4%	6.6	-7.9
CN(C)c1ccc2c3c(cccc13)C(=O)N(c1ccccc1)C2=O	14.3	.	79.8%	14.3%	.	15.1
CC12CCC(C(S(=O)(=O)Nc3ccccc3)C1=O)C2(C)C (centres undefined)	.	16.0%	.	.	-27.8	.
CCc1ccccc1NC(=O)c1ccc(Cn2nc(N3CCN(c4ccccc4)CC3)ccc2=O)o1	.	.	.	.	-74.5*	.
Cc1ccc(-n2nnnc2SCn2nnc3ccccc3c2=O)cc1	94.8*	-20.6%	.	130.7%	24.0	62.2*
CCOc1ccccc1N1CC(C(=O)Nc2ccccc2N2CCOCC2)CC1=O (centres undefined)	17.3	?	?	?	33.0	37.9*
COc1ccc(C(c2c(N)[nH]c(=S)[nH]c2=O)c2c(N)[nH]c(=S)[nH]c2=O)cc1	16.1	6.7%	-10.6%	-14.2%	-3.5	-1.7

Screening results as filed in PubChem.
